# According to article PMC7862700, “An all-to-all approach to the identification of sequence-specific readers for epigenetic DNA modifications on cytosine”:
# How the values were obtained:
# Test in all cases: DAPPL (digital affinity profiling via proximity ligation, sequencing); 10 mM Tris-HCl pH 7.5, 50 mM NaCl, 1 mM DTT, 4% glycerol, room temperature, 30 min; GST-TFs on glutathione beads, 16-mer random dsDNA library, 0.1% formaldehyde crosslink after washing; high values mean tight binding
# Conditions in all cases: protein: recombinant; tags: N-terminal GST; dsDNA, one strand shown
# ERF = target: T1, ERF (Homo sapiens, UniProt P50548 1-548)
# T1 sequence: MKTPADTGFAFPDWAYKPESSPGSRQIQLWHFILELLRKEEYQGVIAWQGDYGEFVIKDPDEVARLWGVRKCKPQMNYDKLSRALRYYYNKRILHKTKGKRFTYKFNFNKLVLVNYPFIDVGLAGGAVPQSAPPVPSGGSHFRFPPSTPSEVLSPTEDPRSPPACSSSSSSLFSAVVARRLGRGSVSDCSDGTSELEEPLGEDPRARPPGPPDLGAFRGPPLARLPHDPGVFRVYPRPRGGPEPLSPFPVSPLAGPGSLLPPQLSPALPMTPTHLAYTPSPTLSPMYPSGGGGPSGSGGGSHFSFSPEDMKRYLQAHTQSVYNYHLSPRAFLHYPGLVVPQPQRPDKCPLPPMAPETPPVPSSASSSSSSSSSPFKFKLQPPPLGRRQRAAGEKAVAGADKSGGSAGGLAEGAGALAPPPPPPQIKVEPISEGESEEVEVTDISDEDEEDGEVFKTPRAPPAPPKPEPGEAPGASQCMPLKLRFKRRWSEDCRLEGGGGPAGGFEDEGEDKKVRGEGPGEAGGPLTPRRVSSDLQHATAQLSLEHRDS
# Outline: (§1)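 Human transcription factors carrying a GST fusion were produced in yeast, bound to glutathione beads, tagged with DNA barcodes and pooled together with a tag-only sample. Each pool was held with 200 nmole of a random double-stranded 16-mer DNA library in Tris/NaCl/DTT/glycerol buffer for 30 min at room temperature, then washed, crosslinked in 0.1% formaldehyde, proximity-ligated with BsaI/T4 ligase (1 h, 37 °C), PCR-amplified and sequenced on an Illumina NextSeq500. Binding signal is the read frequency of each hexamer for a given factor divided by its frequency in the tag-only sample.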
# ETV3L = target: T2, ETV3L (Homo sapiens, UniProt Q6ZN32 1-361)
# T2 sequence: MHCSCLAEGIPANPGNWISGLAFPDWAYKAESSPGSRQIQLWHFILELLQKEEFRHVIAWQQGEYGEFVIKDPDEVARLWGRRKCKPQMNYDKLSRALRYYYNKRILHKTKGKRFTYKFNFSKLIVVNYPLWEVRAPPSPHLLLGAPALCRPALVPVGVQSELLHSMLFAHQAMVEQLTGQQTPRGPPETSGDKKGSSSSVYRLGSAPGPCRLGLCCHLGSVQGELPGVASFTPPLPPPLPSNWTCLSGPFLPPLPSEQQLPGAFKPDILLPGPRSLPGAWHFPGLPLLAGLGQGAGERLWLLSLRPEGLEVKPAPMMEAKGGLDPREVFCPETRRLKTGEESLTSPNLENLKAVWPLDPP
# Outline: as §1
# ETS2 = target: T3, ETS2 (Homo sapiens, UniProt P15036 1-469)
# T3 sequence: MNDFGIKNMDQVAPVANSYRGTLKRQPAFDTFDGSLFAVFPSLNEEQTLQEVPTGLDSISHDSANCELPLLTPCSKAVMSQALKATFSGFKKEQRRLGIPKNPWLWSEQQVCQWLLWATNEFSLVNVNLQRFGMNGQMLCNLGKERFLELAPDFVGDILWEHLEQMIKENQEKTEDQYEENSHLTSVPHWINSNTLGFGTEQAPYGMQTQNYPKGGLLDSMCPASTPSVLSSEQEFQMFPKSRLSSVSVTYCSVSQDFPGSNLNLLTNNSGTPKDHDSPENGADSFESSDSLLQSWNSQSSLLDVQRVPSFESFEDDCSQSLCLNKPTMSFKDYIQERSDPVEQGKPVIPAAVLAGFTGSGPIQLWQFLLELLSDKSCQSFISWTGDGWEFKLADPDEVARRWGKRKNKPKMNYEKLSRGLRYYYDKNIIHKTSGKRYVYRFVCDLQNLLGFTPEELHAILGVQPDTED
# Outline: as §1
# SPDEF = target: T4, SPDEF (Homo sapiens, UniProt O95238 1-335)
# T4 sequence: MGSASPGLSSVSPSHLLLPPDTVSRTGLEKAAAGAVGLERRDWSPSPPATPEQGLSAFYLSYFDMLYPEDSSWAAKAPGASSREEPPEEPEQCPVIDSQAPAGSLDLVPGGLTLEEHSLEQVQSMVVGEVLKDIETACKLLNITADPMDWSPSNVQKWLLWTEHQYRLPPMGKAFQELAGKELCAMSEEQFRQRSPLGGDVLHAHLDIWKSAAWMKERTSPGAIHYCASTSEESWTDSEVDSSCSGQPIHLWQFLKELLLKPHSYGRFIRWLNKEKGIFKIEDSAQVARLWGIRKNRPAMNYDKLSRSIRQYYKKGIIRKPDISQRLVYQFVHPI
# Outline: as §1
# ETV7 = target: T5, ETV7 (Homo sapiens, UniProt Q9Y603 1-341)
# T5 sequence: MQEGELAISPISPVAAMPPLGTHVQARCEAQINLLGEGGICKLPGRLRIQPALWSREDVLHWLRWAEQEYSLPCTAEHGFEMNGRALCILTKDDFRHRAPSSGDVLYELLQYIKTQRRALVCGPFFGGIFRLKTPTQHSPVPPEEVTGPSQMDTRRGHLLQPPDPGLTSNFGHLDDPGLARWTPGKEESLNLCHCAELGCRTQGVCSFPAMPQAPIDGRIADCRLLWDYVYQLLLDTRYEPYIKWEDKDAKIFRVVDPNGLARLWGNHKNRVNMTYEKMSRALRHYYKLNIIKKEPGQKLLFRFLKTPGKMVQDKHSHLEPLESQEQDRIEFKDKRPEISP
# Outline: as §1
# ELF5 = target: T6, ELF5 (Homo sapiens, UniProt Q9UKW6-2 1-255)
# T6 sequence: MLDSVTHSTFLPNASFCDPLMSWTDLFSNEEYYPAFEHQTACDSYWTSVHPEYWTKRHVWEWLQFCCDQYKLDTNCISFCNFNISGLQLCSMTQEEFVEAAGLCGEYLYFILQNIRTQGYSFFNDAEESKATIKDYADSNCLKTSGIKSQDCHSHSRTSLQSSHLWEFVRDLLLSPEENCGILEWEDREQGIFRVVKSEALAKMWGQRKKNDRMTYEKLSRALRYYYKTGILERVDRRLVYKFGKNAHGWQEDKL
# Outline: as §1
# ETV3 = target: T7, ETV3 (Homo sapiens, UniProt P41162-2 1-143)
# T7 sequence: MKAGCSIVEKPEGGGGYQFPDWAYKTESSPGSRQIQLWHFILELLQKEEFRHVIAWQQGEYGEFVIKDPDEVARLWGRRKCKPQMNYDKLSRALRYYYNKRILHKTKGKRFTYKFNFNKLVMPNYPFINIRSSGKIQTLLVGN
# Outline: as §1
# ETV6 = ETV6 (Homo sapiens, UniProt P41212 1-452)
# Outline: as §1
# Chain of ETV6 (P41212 whole entry): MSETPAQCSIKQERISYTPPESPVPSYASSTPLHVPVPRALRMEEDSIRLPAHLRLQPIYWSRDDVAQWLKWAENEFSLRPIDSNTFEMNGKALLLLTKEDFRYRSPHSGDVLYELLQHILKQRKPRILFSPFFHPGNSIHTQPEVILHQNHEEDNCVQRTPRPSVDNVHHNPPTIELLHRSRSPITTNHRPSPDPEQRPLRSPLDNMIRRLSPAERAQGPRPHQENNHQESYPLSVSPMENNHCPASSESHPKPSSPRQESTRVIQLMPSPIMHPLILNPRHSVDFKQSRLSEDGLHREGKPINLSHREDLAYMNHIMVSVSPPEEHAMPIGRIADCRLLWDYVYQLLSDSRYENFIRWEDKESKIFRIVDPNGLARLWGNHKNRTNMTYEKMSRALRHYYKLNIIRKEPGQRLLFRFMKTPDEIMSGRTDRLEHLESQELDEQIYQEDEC
sequence,measurement,setting,value
CGCACT,binding signal,ERF,"1.21 fold enrichment (6-mer frequency, TF over GST control)"
same,binding signal,ETV3L,"1.29 fold enrichment (6-mer frequency, TF over GST control)"
same,binding signal,ETS2,"1.18 fold enrichment (6-mer frequency, TF over GST control)"
same,binding signal,SPDEF,"1.1 fold enrichment (6-mer frequency, TF over GST control)"
same,binding signal,ETV7,"1.27 fold enrichment (6-mer frequency, TF over GST control)"
same,binding signal,ELF5,"1.23 fold enrichment (6-mer frequency, TF over GST control)"
same,binding signal,ETV3,"1.39 fold enrichment (6-mer frequency, TF over GST control)"
same,binding signal,ETV6,"1.25 fold enrichment (6-mer frequency, TF over GST control)"
AAGTAG,binding signal,ERF,"1.22 fold enrichment (6-mer frequency, TF over GST control)"
same,binding signal,ETV3L,"1.16 fold enrichment (6-mer frequency, TF over GST control)"
same,binding signal,ETS2,"1.31 fold enrichment (6-mer frequency, TF over GST control)"
same,binding signal,SPDEF,"1.07 fold enrichment (6-mer frequency, TF over GST control)"
same,binding signal,ETV7,"1.23 fold enrichment (6-mer frequency, TF over GST control)"
same,binding signal,ELF5,"1.28 fold enrichment (6-mer frequency, TF over GST control)"
same,binding signal,ETV3,"1.26 fold enrichment (6-mer frequency, TF over GST control)"
same,binding signal,ETV6,"1.28 fold enrichment (6-mer frequency, TF over GST control)"
TATTCG,binding signal,ERF,"1.17 fold enrichment (6-mer frequency, TF over GST control)"
same,binding signal,ETV3L,"1.16 fold enrichment (6-mer frequency, TF over GST control)"
same,binding signal,ETS2,"1.13 fold enrichment (6-mer frequency, TF over GST control)"
same,binding signal,SPDEF,"1.1 fold enrichment (6-mer frequency, TF over GST control)"
same,binding signal,ETV7,"1.19 fold enrichment (6-mer frequency, TF over GST control)"
same,binding signal,ELF5,"1.09 fold enrichment (6-mer frequency, TF over GST control)"
same,binding signal,ETV3,"1.19 fold enrichment (6-mer frequency, TF over GST control)"
same,binding signal,ETV6,"1.02 fold enrichment (6-mer frequency, TF over GST control)"
GCAAAA,binding signal,ERF,"1.14 fold enrichment (6-mer frequency, TF over GST control)"
same,binding signal,ETV3L,"1.06 fold enrichment (6-mer frequency, TF over GST control)"
same,binding signal,ETS2,"1.18 fold enrichment (6-mer frequency, TF over GST control)"
same,binding signal,SPDEF,"1 fold enrichment (6-mer frequency, TF over GST control)"
same,binding signal,ETV7,"1.09 fold enrichment (6-mer frequency, TF over GST control)"
same,binding signal,ELF5,"1.06 fold enrichment (6-mer frequency, TF over GST control)"
same,binding signal,ETV3,"1.07 fold enrichment (6-mer frequency, TF over GST control)"
same,binding signal,ETV6,"1.04 fold enrichment (6-mer frequency, TF over GST control)"
GCCTCC,binding signal,ERF,"1.39 fold enrichment (6-mer frequency, TF over GST control)"
same,binding signal,ETV3L,"1.27 fold enrichment (6-mer frequency, TF over GST control)"
same,binding signal,ETS2,"1.27 fold enrichment (6-mer frequency, TF over GST control)"
same,binding signal,SPDEF,"1.3 fold enrichment (6-mer frequency, TF over GST control)"
same,binding signal,ETV7,"1.29 fold enrichment (6-mer frequency, TF over GST control)"
same,binding signal,ELF5,"1.29 fold enrichment (6-mer frequency, TF over GST control)"
same,binding signal,ETV3,"1.24 fold enrichment (6-mer frequency, TF over GST control)"
same,binding signal,ETV6,"1.16 fold enrichment (6-mer frequency, TF over GST control)"
AACACC,binding signal,ERF,"1.15 fold enrichment (6-mer frequency, TF over GST control)"
same,binding signal,ETV3L,"1.15 fold enrichment (6-mer frequency, TF over GST control)"
same,binding signal,ETS2,"1.13 fold enrichment (6-mer frequency, TF over GST control)"
same,binding signal,SPDEF,"1.15 fold enrichment (6-mer frequency, TF over GST control)"
same,binding signal,ETV7,"1.13 fold enrichment (6-mer frequency, TF over GST control)"
same,binding signal,ELF5,"1.09 fold enrichment (6-mer frequency, TF over GST control)"
same,binding signal,ETV3,"1.13 fold enrichment (6-mer frequency, TF over GST control)"
same,binding signal,ETV6,"1.06 fold enrichment (6-mer frequency, TF over GST control)"
ATATTT,binding signal,ERF,"1.55 fold enrichment (6-mer frequency, TF over GST control)"
same,binding signal,ETV3L,"1.4 fold enrichment (6-mer frequency, TF over GST control)"
same,binding signal,ETS2,"1.58 fold enrichment (6-mer frequency, TF over GST control)"
same,binding signal,SPDEF,"1.54 fold enrichment (6-mer frequency, TF over GST control)"
same,binding signal,ETV7,"1.67 fold enrichment (6-mer frequency, TF over GST control)"
same,binding signal,ELF5,"1.65 fold enrichment (6-mer frequency, TF over GST control)"
same,binding signal,ETV3,"1.65 fold enrichment (6-mer frequency, TF over GST control)"
same,binding signal,ETV6,"1.57 fold enrichment (6-mer frequency, TF over GST control)"
